# Experimental data taken from PMC12820563, “FoxP3 forms a head-to-head dimer in vivo and stabilizes its multimerization on adjacent microsatellites”.
# The full ranking holds about 16,000 sequences; the median of “rpm ratio (pull-down/input)” is about 0.94, and the highest 2% start at about 1.7. Shown is part of a subset that was picked to be rich in the highest values.
# Molecular target: T1, MBP-FoxP1dN (Mus musculus, UniProt P58462 326-579)
# T1 sequence: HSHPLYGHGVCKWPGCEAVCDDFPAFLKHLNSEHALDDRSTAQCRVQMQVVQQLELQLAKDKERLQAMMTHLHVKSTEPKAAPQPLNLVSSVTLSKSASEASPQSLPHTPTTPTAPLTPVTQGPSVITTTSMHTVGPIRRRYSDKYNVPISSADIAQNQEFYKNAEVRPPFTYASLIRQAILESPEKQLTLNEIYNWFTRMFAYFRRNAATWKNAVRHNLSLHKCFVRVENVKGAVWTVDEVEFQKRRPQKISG
# Experiment: PD-seq (MBP pull-down with sequencing); 20 mM Tris-HCl pH 7.5, 100 mM NaCl, 1.5 mM MgCl2, 0.4 uM protein, 0.1 uM dsDNA library, 30 min, room temperature, amylose pull-down; high values mean tight binding
# Conditions: protein: recombinant; tags: His6-MBP; chain copies: 2; dsDNA, one strand shown
# In short: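 A degenerate double-stranded DNA library, filled in with Klenow, was added at 0.1 µM to 0.4 µM His6-MBP-tagged mouse FoxP3 or FoxP1 fragment lacking the N-terminus, expressed in E. coli. Incubation lasted 30 min at room temperature in Tris pH 7.5 buffer with NaCl and MgCl2, after which complexes were collected on amylose resin, washed three times, digested with proteinase K to free the DNA, barcoded by PCR and sequenced by Illumina. Binding is the pooled-replicate reads-per-million enrichment of pull-down over input.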
row,Sequence,binding signal
1,GATGATTGTTCTCCCAGCTGATGAATTTTGTTTATCGAGTAAACAAATTTTCCTAATCTTTCTGTTCAAGCGCCATCTAC,2.61 RPM ratio (pull-down/input)
2,GATGATTGTTCTCCCAGCTGATGAATTGTTGTGATCGAGTAAACAAATTTTCCTAATCTTTCTGTTCAAGCGCCATCTAC,2.32 RPM ratio (pull-down/input)
3,GATGATTGTTCTCCCAGCTGATGAATTTGGGATGTCGAGTAAACAAATTTTCCTAATCTTTCTGTTCAAGCGCCATCTAC,0.922 RPM ratio (pull-down/input)
4,GATGATTGTTCTCCCAGCTGATGAATTCCGAGATTCGAGTAAACAAATTTTCCTAATCTTTCTGTTCAAGCGCCATCTAC,0.799 RPM ratio (pull-down/input)
5,GATGATTGTTCTCCCAGCTGATGAATTATGTGTATCGAGTAAACAAATTTTCCTAATCTTTCTGTTCAAGCGCCATCTAC,1.92 RPM ratio (pull-down/input)
6,GATGATTGTTCTCCCAGCTGATGAATTTATCGCTTCGAGTAAACAAATTTTCCTAATCTTTCTGTTCAAGCGCCATCTAC,1.1 RPM ratio (pull-down/input)
7,GATGATTGTTCTCCCAGCTGATGAATTTATTACCTCGAGTAAACAAATTTTCCTAATCTTTCTGTTCAAGCGCCATCTAC,1.2 RPM ratio (pull-down/input)
8,GATGATTGTTCTCCCAGCTGATGAATTCGCAAATTCGAGTAAACAAATTTTCCTAATCTTTCTGTTCAAGCGCCATCTAC,0.933 RPM ratio (pull-down/input)
9,GATGATTGTTCTCCCAGCTGATGAATTTGGTACGTCGAGTAAACAAATTTTCCTAATCTTTCTGTTCAAGCGCCATCTAC,0.997 RPM ratio (pull-down/input)
10,GATGATTGTTCTCCCAGCTGATGAATTTTTGCACTCGAGTAAACAAATTTTCCTAATCTTTCTGTTCAAGCGCCATCTAC,0.891 RPM ratio (pull-down/input)
11,GATGATTGTTCTCCCAGCTGATGAATTCTCGGCCTCGAGTAAACAAATTTTCCTAATCTTTCTGTTCAAGCGCCATCTAC,0.731 RPM ratio (pull-down/input)
12,GATGATTGTTCTCCCAGCTGATGAATTCCGCCGATCGAGTAAACAAATTTTCCTAATCTTTCTGTTCAAGCGCCATCTAC,0.721 RPM ratio (pull-down/input)
13,GATGATTGTTCTCCCAGCTGATGAATTGATCTGATCGAGTAAACAAATTTTCCTAATCTTTCTGTTCAAGCGCCATCTAC,0.968 RPM ratio (pull-down/input)
14,GATGATTGTTCTCCCAGCTGATGAATTAGTTATATCGAGTAAACAAATTTTCCTAATCTTTCTGTTCAAGCGCCATCTAC,1.07 RPM ratio (pull-down/input)
15,GATGATTGTTCTCCCAGCTGATGAATTTGACGAATCGAGTAAACAAATTTTCCTAATCTTTCTGTTCAAGCGCCATCTAC,0.846 RPM ratio (pull-down/input)
16,GATGATTGTTCTCCCAGCTGATGAATTGACCTCCTCGAGTAAACAAATTTTCCTAATCTTTCTGTTCAAGCGCCATCTAC,0.877 RPM ratio (pull-down/input)
17,GATGATTGTTCTCCCAGCTGATGAATTTGTTATCTCGAGTAAACAAATTTTCCTAATCTTTCTGTTCAAGCGCCATCTAC,1.76 RPM ratio (pull-down/input)
18,GATGATTGTTCTCCCAGCTGATGAATTGCTTATATCGAGTAAACAAATTTTCCTAATCTTTCTGTTCAAGCGCCATCTAC,1.34 RPM ratio (pull-down/input)
19,GATGATTGTTCTCCCAGCTGATGAATTTTTATGTTCGAGTAAACAAATTTTCCTAATCTTTCTGTTCAAGCGCCATCTAC,1.37 RPM ratio (pull-down/input)
20,GATGATTGTTCTCCCAGCTGATGAATTCGCCGATTCGAGTAAACAAATTTTCCTAATCTTTCTGTTCAAGCGCCATCTAC,0.86 RPM ratio (pull-down/input)
21,GATGATTGTTCTCCCAGCTGATGAATTGATCTAATCGAGTAAACAAATTTTCCTAATCTTTCTGTTCAAGCGCCATCTAC,1.19 RPM ratio (pull-down/input)
22,GATGATTGTTCTCCCAGCTGATGAATTGTTTGCGTCGAGTAAACAAATTTTCCTAATCTTTCTGTTCAAGCGCCATCTAC,2.27 RPM ratio (pull-down/input)
23,GATGATTGTTCTCCCAGCTGATGAATTTGTGTGTTCGAGTAAACAAATTTTCCTAATCTTTCTGTTCAAGCGCCATCTAC,1.59 RPM ratio (pull-down/input)

row,Sequence,binding signal
1,GATGATTGTTCTCCCAGCTGATGAATTACTCACATCGAGTAAACAAATTTTCCTAATCTTTCTGTTCAAGCGCCATCTAC,1.28 RPM ratio (pull-down/input)
2,GATGATTGTTCTCCCAGCTGATGAATTTAGATGCTCGAGTAAACAAATTTTCCTAATCTTTCTGTTCAAGCGCCATCTAC,1.78 RPM ratio (pull-down/input)
3,GATGATTGTTCTCCCAGCTGATGAATTATGTTAATCGAGTAAACAAATTTTCCTAATCTTTCTGTTCAAGCGCCATCTAC,1.21 RPM ratio (pull-down/input)
4,GATGATTGTTCTCCCAGCTGATGAATTATATTCCTCGAGTAAACAAATTTTCCTAATCTTTCTGTTCAAGCGCCATCTAC,0.968 RPM ratio (pull-down/input)
5,GATGATTGTTCTCCCAGCTGATGAATTTAATATGTCGAGTAAACAAATTTTCCTAATCTTTCTGTTCAAGCGCCATCTAC,0.979 RPM ratio (pull-down/input)
6,GATGATTGTTCTCCCAGCTGATGAATTTGACTTGTCGAGTAAACAAATTTTCCTAATCTTTCTGTTCAAGCGCCATCTAC,0.82 RPM ratio (pull-down/input)
7,GATGATTGTTCTCCCAGCTGATGAATTCTAAATATCGAGTAAACAAATTTTCCTAATCTTTCTGTTCAAGCGCCATCTAC,1.76 RPM ratio (pull-down/input)
8,GATGATTGTTCTCCCAGCTGATGAATTATATTAATCGAGTAAACAAATTTTCCTAATCTTTCTGTTCAAGCGCCATCTAC,1.1 RPM ratio (pull-down/input)
9,GATGATTGTTCTCCCAGCTGATGAATTGTTGCAATCGAGTAAACAAATTTTCCTAATCTTTCTGTTCAAGCGCCATCTAC,1.87 RPM ratio (pull-down/input)
10,GATGATTGTTCTCCCAGCTGATGAATTATTTGACTCGAGTAAACAAATTTTCCTAATCTTTCTGTTCAAGCGCCATCTAC,1.07 RPM ratio (pull-down/input)
11,GATGATTGTTCTCCCAGCTGATGAATTTGTTTGGTCGAGTAAACAAATTTTCCTAATCTTTCTGTTCAAGCGCCATCTAC,2.1 RPM ratio (pull-down/input)
12,GATGATTGTTCTCCCAGCTGATGAATTGAATCTGTCGAGTAAACAAATTTTCCTAATCTTTCTGTTCAAGCGCCATCTAC,0.897 RPM ratio (pull-down/input)
13,GATGATTGTTCTCCCAGCTGATGAATTAACATCATCGAGTAAACAAATTTTCCTAATCTTTCTGTTCAAGCGCCATCTAC,1.31 RPM ratio (pull-down/input)
14,GATGATTGTTCTCCCAGCTGATGAATTTCGCAGGTCGAGTAAACAAATTTTCCTAATCTTTCTGTTCAAGCGCCATCTAC,0.789 RPM ratio (pull-down/input)
15,GATGATTGTTCTCCCAGCTGATGAATTTAGGCTATCGAGTAAACAAATTTTCCTAATCTTTCTGTTCAAGCGCCATCTAC,0.955 RPM ratio (pull-down/input)
16,GATGATTGTTCTCCCAGCTGATGAATTCAACACATCGAGTAAACAAATTTTCCTAATCTTTCTGTTCAAGCGCCATCTAC,1.3 RPM ratio (pull-down/input)
17,GATGATTGTTCTCCCAGCTGATGAATTACCGTGGTCGAGTAAACAAATTTTCCTAATCTTTCTGTTCAAGCGCCATCTAC,0.89 RPM ratio (pull-down/input)
18,GATGATTGTTCTCCCAGCTGATGAATTCGGTACATCGAGTAAACAAATTTTCCTAATCTTTCTGTTCAAGCGCCATCTAC,0.991 RPM ratio (pull-down/input)
19,GATGATTGTTCTCCCAGCTGATGAATTTGTAATATCGAGTAAACAAATTTTCCTAATCTTTCTGTTCAAGCGCCATCTAC,1.36 RPM ratio (pull-down/input)
20,GATGATTGTTCTCCCAGCTGATGAATTTTTTGTCTCGAGTAAACAAATTTTCCTAATCTTTCTGTTCAAGCGCCATCTAC,0.905 RPM ratio (pull-down/input)
21,GATGATTGTTCTCCCAGCTGATGAATTTGTTGACTCGAGTAAACAAATTTTCCTAATCTTTCTGTTCAAGCGCCATCTAC,2.35 RPM ratio (pull-down/input)
22,GATGATTGTTCTCCCAGCTGATGAATTTCTGTCTTCGAGTAAACAAATTTTCCTAATCTTTCTGTTCAAGCGCCATCTAC,0.89 RPM ratio (pull-down/input)
